Test results taken from PubChem BioAssay (NCI).
Compounds without any hit were thinned out: in the full panel of roughly 83,000, 20% have a hit.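 Values shown are percent growth following 48 h exposure of cells in 96-well plates to a single concentration of compound; below 10 was considered active.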 Unmarked numbers belong to inactive results. Activity calls are given as the source filed them.

tested on: KM12 colon; assay: NCI-60 one-dose screen, 48 h (100 = growth as untreated, 0 = no growth, -100 = all killed); settings: 10 µM unless noted

Compound	growth
Brc1ccc2[nH]cc(-c3cncn3CCc3ccccc3)c2c1	68%
CN(CCN(C)c1ccc(C(=N)N)cc1)c1ccc(C(=N)N)cc1	91.3%
Nc1ccccc1NC(=O)c1ccc(-n2nc(-c3ccccc3)c3ccccc32)cc1	91.4%
CC(C)(C)c1cc(/C=N/NC(=O)c2ccccc2NC(=O)c2cccs2)c(O)c(C(C)(C)C)c1	25.6%
CCCCCCCCO/N=C\c1c2c(O)c3c(O)c(C)c4c(c3c1O)C(=O)C(C)(O/C=C\C(OC)C(C)C(OC(C)=O)C(C)C(O)C(C)C(O)C(C)/C=C\C=C(\C)C(=O)N2)O4 (stereo not drawn)	17.1%
O=C1CC(=O)OC(c2ccc([N+](=O)[O-])cc2)O1	-75.3% (active)
CN1CCN(c2ccc(NC3=C(Cl)C(=O)c4ncccc4C3=O)cc2C(F)(F)F)CC1	105%
O=C(c1nc2ccccc2[nH]1)C1C(c2ccc(Br)cc2)C2CC3CCCC[C@H]3N2[C@@]12C(=O)Nc1cc(Cl)ccc12 (stereo partly drawn)	37.9%
N=C(N)c1ccc(OCCCCCCCCCCOc2ccc(C(=N)N)cc2)cc1	-87.9% (active)
CNC(=O)c1cc(Cn2nc(C)c(NC(=O)Nc3ccc(Cl)c(C(F)(F)F)c3)c2C)ccn1	106%
O=S(=O)(Nc1ccc(-n2cnc3cc(-c4ccc(O)cc4)ccc32)cc1)c1ccccc1	54.6%
O=C(N/N=C/c1ccc(Oc2ccccc2)cc1)c1cnn2c1NC(c1ccccc1)C2 (stereo not drawn)	44.7%
COc1cc(/C(C)=C(\c2ccc(Cl)cc2)c2ccc(OCCN3CCCC3)cc2)ccc1F	36.7%
